Rows were chosen to be rich in hits. Some 3.2% of all compounds tested hit in one or more screens of this group.
Tau fibril ThT = blocks human tau fibril formation measured by thioflavin T. hit rate 2.1% among 270,000. P10636. AID 1460. Potency, µM (series often up to 57.4 µM), hits mostly inhibitors. recombinant tau K18 P301L, heparin-induced fibrillization, ThT fluorescence; further: nearly all actives have a fitted effect of over 55% in size
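In this qHTS, human K18 P301L tau is incubated with compound and heparin for 6 hr at 37 C, and Thioflavin T fluorescence then reports fibril load.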
LMNA splice mod = LMNA splicing modulation. HeLa LMNA splicing GFP/RFP minigene ratio, 48 h. Potency, µM (series often up to 46.1 µM), most hits filed as inhibitors. hit rate 0.01% among 200,000. AID 1487; active means well fitted inhibition curve with a large enough effect in the signal ratio, with a control signal flat, not every such curve was filed as active; inconclusive means small, poorly fitted or top-dose-only effect, or effect the other way, or a change in a side signal; the % refers to the signal ratio
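Read-out is the ratio of GFP to DsRed2 object intensity, acquired by 488 nm laser-scanning cytometry on HeLa lamin A-EGFP minigene reporter cells. Compound incubation 48 hrs at 37 °C in Opti-MEM with 2% FBS; DMSO 0.5% final.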
Tau fluor cs = counter-screen for tau fibril formation inhibitors; tau K18 P301L Alexa594 fluorescence, heparin fibrillization; Potency, µM (top dose mostly 57.7 µM); hit rate 0.93% among 280,000; further: nearly all actives have a fitted effect of over 55% in size
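Human tau K18 P301L (15 uM unlabeled, 0.24 uM Alexa 594-labeled) in 100 mM sodium acetate pH 7 with 20 uM heparin, 6 hr at 37 C. ThT 30 uM added, 1 hr ambient; Alexa 594 FP and total fluorescence read at 555/632 nm.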
JMJD2E inh = inhibitors of human JMJD2E histone demethylase; JMJD2E catalytic domain, FDH-coupled NADH fluorescence (FDH is formaldehyde dehydrogenase); Potency, µM (titrated, usually from 57.1 µM), hits mostly inhibitors; hit rate 1.6% among 230,000; AID 2147; active means well fitted inhibition curve with a large enough effect, not every such curve was filed as active; inconclusive means small, poorly fitted or top-dose-only effect, or another doubt; inactive means no such curve, though single readings can be large or run the other way; further: nearly all actives have a fitted effect of over 50% in size
Tau fibril FP = inhibitors of human tau fibril formation | P10636 | K18 P301L tau heparin fibrillization, Alexa594 FP, 6 h | Potency, µM (top dose mostly 57.7 µM), usual class: inhibitors | hit rate 0.39% among 280,000 | AID 1468; further: nearly all actives have a fitted effect of over 55% in size
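Compound effects on tau fibrillization are measured by Alexa 594 fluorescence polarization (ex 555, em 632 nm). K18 P301L tau is used at 15 uM with 0.24 uM labeled tracer, and 20 uM heparin induces aggregation over 6 hr at 37 C.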
CBFb-RUNX1 inh = blocks binding between human CBF-beta and RUNX1; Q01196+Q13951; AlphaScreen CBFb-His/RUNX1-biotin binding, biochemical; Potency, µM (series often up to 59.8 µM), usual class: inhibitors; 230,000 tested, under 10 active
Target sequence (Q01196 whole entry, looked up): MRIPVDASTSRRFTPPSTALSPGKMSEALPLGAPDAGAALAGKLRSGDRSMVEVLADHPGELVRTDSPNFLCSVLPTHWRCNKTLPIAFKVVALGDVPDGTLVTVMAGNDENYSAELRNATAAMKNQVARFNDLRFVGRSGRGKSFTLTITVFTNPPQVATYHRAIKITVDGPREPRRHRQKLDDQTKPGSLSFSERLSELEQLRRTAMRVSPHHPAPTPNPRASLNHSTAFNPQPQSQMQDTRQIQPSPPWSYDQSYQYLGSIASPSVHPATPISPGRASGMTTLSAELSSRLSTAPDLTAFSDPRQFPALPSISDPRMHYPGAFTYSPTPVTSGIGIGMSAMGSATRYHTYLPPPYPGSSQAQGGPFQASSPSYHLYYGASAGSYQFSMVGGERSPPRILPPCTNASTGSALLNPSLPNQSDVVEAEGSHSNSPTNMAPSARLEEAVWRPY
Target sequence (Q13951 whole entry, looked up): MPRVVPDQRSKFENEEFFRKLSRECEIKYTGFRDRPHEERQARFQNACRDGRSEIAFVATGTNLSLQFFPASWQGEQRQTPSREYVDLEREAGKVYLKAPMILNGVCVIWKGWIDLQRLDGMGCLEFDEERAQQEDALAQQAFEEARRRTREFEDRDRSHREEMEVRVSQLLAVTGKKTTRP
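Room-temperature protein-protein interaction test with 30 nM each of His-tagged CBF-beta and biotinylated RUNX1, 15 min with compound, then 90 min with nickel plus streptavidin beads. Signal read in AlphaScreen mode.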
Numbers stand for hits; i = inactive; ? = inconclusive; nt = not tested or not shown; [ ] = remark or other dose. Unless noted, the call rests on the fitted dose curve; in most records, active means well fitted curve in the direction sought with a large enough effect; inconclusive means small, poorly fitted or top-dose-only effect, or another doubt; inactive means no such curve, though single readings can be large; an effect the other way counts as inactive or inconclusive.

SMILES	Tau fibril ThT	LMNA splice mod	Tau fluor cs	JMJD2E inh	Tau fibril FP	CBFb-RUNX1 inh
O=c1[nH]c2ccccc2nc1/C=C/c1ccc(O)cc1	?	?	?	15.8µM	i	i
O=C(Nc1ccc(N2CCCCC2)cc1)c1ccccc1	?	i	i	i	i	i
COc1ccc(C2=C(Nc3ccccc3)c3ccccc3C2=O)cc1	?	i	?	i	i	i
Cc1ccccc1-c1nnc(SCC(=O)N(C)C2CCCCC2)o1	i	?	i	nt	?	nt
CCOc1ccc(NC(=O)NC(C)c2c(-n3cccc3)sc3c2CCN(CC)C3)cc1 (centres undefined)	i	i	?	nt	i	nt
Cc1ccc(C2C(C#N)=C(N)Oc3c2sc2ccccc32)o1 (centres undefined)	14.1µM	i	?	?	?	i
CN1C2C=C3C(C#N)=C(N)C(C#N)(C#N)[C@@H](c4cccs4)C3C1CC2 (some centres undefined)	20µM	i	i	?	?	i
O=C(Cn1c(=O)n(CCc2c[nH]c3ccccc23)c(=O)c2cccnc21)Nc1ccccc1F	i	i	?	i	i	i[2.36 µM]
CCN1C(=O)/C(=C2/C=Cc3ccccc3N2C)OC1=S	3.2µM	i	i	i	i	i
CCOc1ccc2noc3c2c1C(=O)c1ccccc1-3	?	i	?	?	?	i
CCc1ccc(CN2C(=O)c3ccccc3C2C(=O)NC2CCCCCC2)cc1 (centres undefined)	i	nt	i	nt	i	nt
Cc1ccc(C2C=C(c3ccc(Cl)cc3)Nc3nc(NC(=O)c4ccco4)nn32)cc1 (centres undefined)	?	nt	i	nt	?	nt
O=C(N/N=C/c1c(O)ccc2ccccc12)c1ccc[n+](CCO)c1	?	?	i	32µM	i	?
CC1=NC(=O)C(N=Nc2ccccc2)N1c1ccccc1 (centres undefined)	?	i	i	i	?	nt
O=C(Nc1ccccc1)Nc1ccc2snnc2c1	?	?	?	?	?	i
O=C(CSc1cccc[n+]1[O-])Nc1ccc(C(F)(F)F)cc1[N+](=O)[O-]	i	nt	i	i	i	i
COC1=CC(=O)C=C(OC)C1=O	10µM	nt	?	?	22µM	i
Oc1c(Br)cc(Br)cc1CNc1ccc(F)cc1	?	nt	?	i	i	i
CC(=O)OCOC(=O)CN(CC(=O)OCOC(C)=O)c1ccccc1OCCOc1ccccc1N(CC(=O)OCOC(C)=O)CC(=O)OCOC(C)=O	i	nt	i	nt	i	i
COC(=O)c1[nH]c2ccc(Br)cc2c1NC(=O)CN1CCCc2ccccc21	?	i	5µM[quencher]	i	i	i
COc1cc(OC)c(NC(=O)N2CCCn3nc(C)cc32)cc1Cl	i	i	i	nt	i	nt
CCNC(=O)C1CCCN(c2nn3cc(-c4ccc(C)cc4)nc3s2)C1 (centres undefined)	?	i	i	nt	i	nt
Cc1ccc(CCNC(=O)CN(c2ccc(C(C)C)cc2)S(=O)(=O)c2c(C)nn(C)c2C)cc1	i	nt	i	nt	i	nt
O=C1c2ccccc2-c2onc3ccc(NCc4ccco4)c1c23	3.2µM	?	4.5µM[quencher]	i	25µM	?
CC(C)OCCCNC(=O)c1ccc(-n2c(-c3ccccc3)cc3c2CCCC3)cc1	i	?	?	nt	14µM	nt
SMILES	Tau fibril ThT	LMNA splice mod	Tau fluor cs	JMJD2E inh	Tau fibril FP	CBFb-RUNX1 inh
O=C(CCc1ccccc1)NC(NC(=S)Nc1cccc(Cl)c1)C(Cl)(Cl)Cl (centres undefined)	i	i	i	i	14µM	i
COc1cc(/C=C2\SC(c3ccc(C)cc3)=NC2=O)cc(OC)c1O	5µM	?	?	?	?	i
CCC(Sc1nc(C)cc(C)n1)C(=O)NC1=NN=C(c2ccc(C)cc2)CS1 (centres undefined)	32µM	?	i	i	?	i
O=S(=O)(O)c1cccc(N=Nc2c(O)ccc3ccccc23)c1	nt	nt	i	i	?	?
Cc1oc(C)c2c(=O)ccc3c(c12)OC(N)=C(C#N)C3c1ccccc1Cl (centres undefined)	20µM	i	?	18µM	?	i
CCOC(=O)CNC(=O)O[C@@H]1Cc2cc(OC)ccc2O[C@H]1c1cccc(OC)c1	i	nt	i	i	i	i
COc1ccc2c(c1)C(=NO)c1cc(OC)ccc1-2	0.71µM	i	?	i	i	i
Oc1ccc(N=Nc2n[nH]c(-c3ccc(Br)cc3)n2)cc1	2.24µM	?	?	i	i	i
CCOP(=O)(OCC)/C(C#N)=C/c1c[nH]c2ccccc12	i	nt	i	i	i	i
COc1ccc(OC)c(C2=Nn3c(nnc3-c3ccc(OC)c(OC)c3)SC2)c1	nt	nt	nt	nt	nt	i
O=C(/C=C/c1ccc(Cl)cc1Cl)n1cccn1	7.9µM	?	i	i	?	i
COc1ccc(/C(C#N)=C/c2ccccn2)cc1	?	nt	i	?	i	i
CN(C)c1ccc(NC(=O)Cn2cc(S(=O)(=O)Cc3ccccc3Cl)c3ccccc32)cc1	?	?	11.2µM[quencher]	nt	i	nt
Cc1ccccc1NCc1ccc(O)c2ncccc12	i	?	i	7.1µM	i	?
COc1ccc(NC(=O)CCCN2C(=O)/C(=C\c3ccco3)SC2=S)cc1	16µM	?	?	i	?	?
CC[Si](CC)(CC)O[C@H]([C@@H](C)COCOC)[C@@H](C)COCc1ccc(OC)cc1	nt	nt	nt	nt	nt	i
O=C1C2=CC[C@H]3C(=O)N(C[C@@H]4CCCO4)C(=O)[C@@H]3[C@@H]2[C@H](O)[C@@H]2O[C@H]12	3.2µM	nt	i[11.6 µM]	nt	?	i[13.1 µM]
COc1ccc(Nc2nc(C)c(-c3ccccc3)s2)cc1	5.6µM	i	8.9µM[quencher]	?	i	i
COc1ccc(C2=Nn3c(nnc3-c3cccc(OC)c3)SC2)cc1	nt	nt	nt	nt	nt	i
COc1ccc(-c2cc(C(F)(F)F)nc(SCCC(=O)Nc3cc(C)on3)n2)cc1	i	i	i	22µM	i	i
O=C(NN1C(=O)/C(=C/C=C/c2ccco2)SC1=S)c1ccncc1	nt	nt	?	20µM	?	nt
CC(C)CC1OC(=O)C2=CCCCC21 (centres undefined)	nt	nt	nt	nt	nt	i
CCOc1ccc2c(O)csc2c1	25µM	i	i	i	?	i
C=Cc1c(C)/c2[n-]/c1=C\c1[n-]c(c(CC)c1C)/C=c1\[n-]c3c(c1C)C(=O)C(C(=O)[O-])C=3c1[n-]c(c(C)c1CCC(=O)[O-])\C=2.[Cu].[Na+].[Na+] (centres undefined)	14µM	?	11µM[quencher]	7.9µM	20µM	nt
Cc1ccccc1NC(=O)c1ccccc1NC(=O)Cc1cccc2ccccc12	i	i	i	i	i	i
CN(C)S(=O)(=O)c1ccc(Cl)c(C(=O)Nc2nc3ccccc3[nH]2)c1	i	i	i	i	i	i
COc1ccc(OC)c(C2CC(=O)N3CN(c4ccc(C)c(Cl)c4)CSC3=C2C#N)c1 (centres undefined)	28.2µM	i	i	?	?	i
CC1CCN(CCCCOc2ccc([N+](=O)[O-])cc2)CC1	i	i	i	i	i	i
COC(=O)/C(=C(/F)Sc1cc(C)c(O)c(C)c1)C(F)(F)F	?	i	12.6µM[quencher]	i	?	i
COc1ccc(C(=O)Nc2ccc(OCC(F)(F)C(F)F)c(C(F)(F)F)c2)cc1OC	i	i	?	?	22µM	i

Screening data deposited in PubChem by National Center for Advancing Translational Sciences (NCATS).
